# In publication PMC7862700, “An all-to-all approach to the identification of sequence-specific readers for epigenetic DNA modifications on cytosine”:
# What was measured:
# Test in all cases: DAPPL (digital affinity profiling via proximity ligation, sequencing); 10 mM Tris-HCl pH 7.5, 50 mM NaCl, 1 mM DTT, 4% glycerol, room temperature, 30 min; GST-TFs on glutathione beads, 16-mer random dsDNA library, 0.1% formaldehyde crosslink after washing; high values mean tight binding
# Details in all cases: protein: recombinant; tags: N-terminal GST; dsDNA, one strand shown
# [1] = biological target: T1, ELK1 (Homo sapiens, UniProt P19419 1-428)
# T1 sequence: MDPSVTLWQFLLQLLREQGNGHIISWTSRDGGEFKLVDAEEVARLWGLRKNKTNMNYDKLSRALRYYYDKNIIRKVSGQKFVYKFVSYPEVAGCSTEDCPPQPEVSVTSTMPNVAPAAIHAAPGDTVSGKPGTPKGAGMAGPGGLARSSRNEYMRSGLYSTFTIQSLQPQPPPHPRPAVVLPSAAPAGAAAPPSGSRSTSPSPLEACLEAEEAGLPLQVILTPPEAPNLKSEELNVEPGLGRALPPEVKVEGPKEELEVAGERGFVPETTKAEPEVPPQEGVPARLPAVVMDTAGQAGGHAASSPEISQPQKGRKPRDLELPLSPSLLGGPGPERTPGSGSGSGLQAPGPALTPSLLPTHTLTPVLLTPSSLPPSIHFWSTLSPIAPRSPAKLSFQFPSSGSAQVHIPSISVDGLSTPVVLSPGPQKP
# How it was run: (§1)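 In yeast, human transcription factors were expressed with a GST fusion, then pulled down on glutathione beads and given DNA barcodes. Pooled with a tag-only sample, they were exposed to 200 nmole of a 16-mer random double-stranded DNA library (Tris/NaCl/DTT/glycerol buffer, room temperature, 30 min), washed, crosslinked with 0.1% formaldehyde, proximity-ligated using BsaI/T4 ligase for 1 h at 37 °C, PCR-amplified and read on an Illumina NextSeq500. Each hexamer's frequency of reads for a factor, divided by the matching frequency for the tag-only sample, gives the binding signal.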
# [2] = biological target: ELF1 (Homo sapiens, UniProt P32519 1-619)
# How it was run: as §1
# [3] = biological target: T2, ELK3 (Homo sapiens, UniProt P41970 1-407)
# T2 sequence: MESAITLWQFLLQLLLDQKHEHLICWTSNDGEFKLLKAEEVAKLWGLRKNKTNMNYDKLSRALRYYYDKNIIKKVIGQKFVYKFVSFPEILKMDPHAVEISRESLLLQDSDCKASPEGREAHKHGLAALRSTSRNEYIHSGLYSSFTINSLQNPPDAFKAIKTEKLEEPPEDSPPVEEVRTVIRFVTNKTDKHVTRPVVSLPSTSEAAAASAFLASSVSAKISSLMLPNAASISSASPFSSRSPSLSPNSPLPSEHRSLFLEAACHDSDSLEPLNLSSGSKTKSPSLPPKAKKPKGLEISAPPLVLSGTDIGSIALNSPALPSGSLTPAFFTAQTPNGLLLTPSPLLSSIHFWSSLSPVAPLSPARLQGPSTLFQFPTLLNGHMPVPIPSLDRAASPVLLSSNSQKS
# How it was run: as §1
# [4] = biological target: T3, FEV (Homo sapiens, UniProt Q99581 1-238)
# T3 sequence: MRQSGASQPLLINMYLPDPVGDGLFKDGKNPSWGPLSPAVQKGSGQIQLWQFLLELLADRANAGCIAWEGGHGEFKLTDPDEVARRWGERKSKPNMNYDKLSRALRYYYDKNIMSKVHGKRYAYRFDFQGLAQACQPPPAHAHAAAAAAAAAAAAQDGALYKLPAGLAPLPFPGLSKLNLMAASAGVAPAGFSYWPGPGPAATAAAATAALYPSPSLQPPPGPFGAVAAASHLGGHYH
# How it was run: as §1
# [5] = biological target: T4, SPIC (Homo sapiens, UniProt Q8N5J4 1-248)
# T4 sequence: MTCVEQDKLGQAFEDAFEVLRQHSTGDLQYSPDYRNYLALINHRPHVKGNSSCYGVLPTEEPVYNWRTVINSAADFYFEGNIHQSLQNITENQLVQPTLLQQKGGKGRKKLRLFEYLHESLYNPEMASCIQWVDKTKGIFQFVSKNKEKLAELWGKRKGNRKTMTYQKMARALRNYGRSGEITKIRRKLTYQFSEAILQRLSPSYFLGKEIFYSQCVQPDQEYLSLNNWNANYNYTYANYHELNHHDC
# How it was run: as §1
# [6] = biological target: T5, ELF3 (Homo sapiens, UniProt P78545 1-371)
# T5 sequence: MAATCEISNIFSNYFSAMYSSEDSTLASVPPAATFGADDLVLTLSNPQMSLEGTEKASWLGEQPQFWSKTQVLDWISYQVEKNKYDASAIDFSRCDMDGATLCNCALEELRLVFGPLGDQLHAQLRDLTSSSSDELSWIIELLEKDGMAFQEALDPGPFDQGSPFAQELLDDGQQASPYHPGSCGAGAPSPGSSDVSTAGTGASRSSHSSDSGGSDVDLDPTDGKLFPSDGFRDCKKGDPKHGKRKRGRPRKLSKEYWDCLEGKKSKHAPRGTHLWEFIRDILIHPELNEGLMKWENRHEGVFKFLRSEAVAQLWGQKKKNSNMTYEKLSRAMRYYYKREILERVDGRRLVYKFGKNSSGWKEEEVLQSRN
# How it was run: as §1
# [7] = biological target: T6, ETV3L (Homo sapiens, UniProt Q6ZN32 1-361)
# T6 sequence: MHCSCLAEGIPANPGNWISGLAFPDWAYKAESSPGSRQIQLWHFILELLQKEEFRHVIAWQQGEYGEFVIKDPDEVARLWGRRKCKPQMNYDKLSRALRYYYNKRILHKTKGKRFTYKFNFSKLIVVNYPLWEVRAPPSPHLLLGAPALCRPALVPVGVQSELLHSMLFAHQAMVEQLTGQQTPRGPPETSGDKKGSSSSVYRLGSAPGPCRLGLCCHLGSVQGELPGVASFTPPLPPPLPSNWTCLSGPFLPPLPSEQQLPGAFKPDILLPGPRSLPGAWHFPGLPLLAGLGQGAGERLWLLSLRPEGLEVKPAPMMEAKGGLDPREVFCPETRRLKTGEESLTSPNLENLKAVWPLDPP
# How it was run: as §1
# [8] = biological target: T7, ETV3 (Homo sapiens, UniProt P41162-2 1-143)
# T7 sequence: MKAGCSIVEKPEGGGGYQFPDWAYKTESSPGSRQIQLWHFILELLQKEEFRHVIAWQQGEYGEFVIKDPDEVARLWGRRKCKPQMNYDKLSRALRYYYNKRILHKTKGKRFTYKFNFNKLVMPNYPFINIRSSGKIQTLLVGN
# How it was run: as §1
# [9] = biological target: ETV6 (Homo sapiens, UniProt P41212 1-452)
# How it was run: as §1
# [10] = biological target: T8, GABPA (Homo sapiens, UniProt Q06546 1-454)
# T8 sequence: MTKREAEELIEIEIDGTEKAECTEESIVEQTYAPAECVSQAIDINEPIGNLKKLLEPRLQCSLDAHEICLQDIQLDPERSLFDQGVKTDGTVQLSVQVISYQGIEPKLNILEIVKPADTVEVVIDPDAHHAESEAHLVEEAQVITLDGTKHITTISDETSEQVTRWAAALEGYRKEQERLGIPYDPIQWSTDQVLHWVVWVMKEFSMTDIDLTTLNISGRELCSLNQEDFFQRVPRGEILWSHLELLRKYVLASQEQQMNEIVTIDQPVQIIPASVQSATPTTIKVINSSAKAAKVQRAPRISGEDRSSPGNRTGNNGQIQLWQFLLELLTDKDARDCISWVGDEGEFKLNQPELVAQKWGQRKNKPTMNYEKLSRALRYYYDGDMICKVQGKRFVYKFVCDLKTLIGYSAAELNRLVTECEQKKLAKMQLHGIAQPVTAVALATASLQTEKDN
# How it was run: as §1
# [11] = biological target: T9, ERG (Homo sapiens, UniProt P11308 1-479)
# T9 sequence: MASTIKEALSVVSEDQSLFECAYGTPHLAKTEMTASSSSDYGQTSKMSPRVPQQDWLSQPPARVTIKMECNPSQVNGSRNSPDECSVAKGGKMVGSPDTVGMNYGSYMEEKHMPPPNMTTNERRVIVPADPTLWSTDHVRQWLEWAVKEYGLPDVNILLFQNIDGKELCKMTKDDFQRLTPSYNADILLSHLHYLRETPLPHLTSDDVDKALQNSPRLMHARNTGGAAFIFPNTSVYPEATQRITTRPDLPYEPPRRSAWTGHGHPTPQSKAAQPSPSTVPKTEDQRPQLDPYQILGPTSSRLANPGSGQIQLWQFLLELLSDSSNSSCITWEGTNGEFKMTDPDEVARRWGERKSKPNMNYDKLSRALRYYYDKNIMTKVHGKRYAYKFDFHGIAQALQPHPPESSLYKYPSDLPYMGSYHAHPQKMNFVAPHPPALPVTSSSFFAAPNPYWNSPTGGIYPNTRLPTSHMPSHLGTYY
# How it was run: as §1
# [12] = biological target: T10, EHF (Homo sapiens, UniProt Q9NZC4 1-300)
# T10 sequence: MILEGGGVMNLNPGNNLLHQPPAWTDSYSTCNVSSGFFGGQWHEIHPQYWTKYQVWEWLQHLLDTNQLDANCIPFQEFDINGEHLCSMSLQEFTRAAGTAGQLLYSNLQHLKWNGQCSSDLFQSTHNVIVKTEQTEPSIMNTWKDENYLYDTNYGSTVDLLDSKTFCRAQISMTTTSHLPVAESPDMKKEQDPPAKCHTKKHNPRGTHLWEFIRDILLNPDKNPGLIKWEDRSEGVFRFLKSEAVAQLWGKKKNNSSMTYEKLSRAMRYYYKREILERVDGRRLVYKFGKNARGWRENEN
# How it was run: as §1
# [13] = biological target: T11, ETV2 (Homo sapiens, UniProt O00321 1-342)
# T11 sequence: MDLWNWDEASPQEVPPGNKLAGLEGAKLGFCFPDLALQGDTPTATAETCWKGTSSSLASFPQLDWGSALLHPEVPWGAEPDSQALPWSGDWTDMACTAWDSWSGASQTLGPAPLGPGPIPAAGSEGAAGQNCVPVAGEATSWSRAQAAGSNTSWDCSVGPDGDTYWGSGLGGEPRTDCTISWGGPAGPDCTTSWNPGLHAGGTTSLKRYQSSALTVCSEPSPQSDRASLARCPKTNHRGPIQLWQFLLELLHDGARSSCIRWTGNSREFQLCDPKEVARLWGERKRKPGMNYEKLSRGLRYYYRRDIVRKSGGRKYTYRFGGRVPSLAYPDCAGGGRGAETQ
# How it was run: as §1
# Sequence of ETV6 (P41212 whole entry): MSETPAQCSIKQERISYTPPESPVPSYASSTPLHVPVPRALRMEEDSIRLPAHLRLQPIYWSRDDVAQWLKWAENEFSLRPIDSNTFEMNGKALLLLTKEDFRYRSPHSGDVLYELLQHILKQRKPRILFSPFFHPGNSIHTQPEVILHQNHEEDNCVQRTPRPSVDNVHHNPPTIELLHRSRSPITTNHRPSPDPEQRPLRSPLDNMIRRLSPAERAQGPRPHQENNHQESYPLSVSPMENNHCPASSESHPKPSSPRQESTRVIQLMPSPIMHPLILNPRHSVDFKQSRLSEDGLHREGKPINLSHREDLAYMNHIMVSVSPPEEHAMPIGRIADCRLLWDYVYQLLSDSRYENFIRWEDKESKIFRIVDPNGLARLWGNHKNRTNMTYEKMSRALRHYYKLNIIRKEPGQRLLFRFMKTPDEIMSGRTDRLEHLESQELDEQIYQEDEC
# Sequence of ELF1 (P32519 whole entry): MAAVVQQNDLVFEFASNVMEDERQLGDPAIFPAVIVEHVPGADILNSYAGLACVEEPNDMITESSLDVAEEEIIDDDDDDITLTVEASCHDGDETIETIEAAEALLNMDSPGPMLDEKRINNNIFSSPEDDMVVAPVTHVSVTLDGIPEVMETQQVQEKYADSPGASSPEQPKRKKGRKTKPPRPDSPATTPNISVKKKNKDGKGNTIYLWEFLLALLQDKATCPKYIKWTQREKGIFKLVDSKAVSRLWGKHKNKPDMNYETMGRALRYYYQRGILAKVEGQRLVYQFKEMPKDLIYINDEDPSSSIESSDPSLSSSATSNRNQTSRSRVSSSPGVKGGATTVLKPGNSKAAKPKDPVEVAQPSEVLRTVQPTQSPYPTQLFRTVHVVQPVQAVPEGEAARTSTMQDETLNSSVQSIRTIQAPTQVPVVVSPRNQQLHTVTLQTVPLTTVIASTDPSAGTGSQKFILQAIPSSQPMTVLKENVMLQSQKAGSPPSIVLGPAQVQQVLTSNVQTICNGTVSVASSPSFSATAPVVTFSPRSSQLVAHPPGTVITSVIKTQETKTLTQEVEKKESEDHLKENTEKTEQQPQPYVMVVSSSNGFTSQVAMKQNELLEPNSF
sequence,measurement,setting,value
GGTTAC,binding signal,[1],"1.05 fold enrichment (6-mer frequency, TF over GST control)"
same,binding signal,[2],"1.01 fold enrichment (6-mer frequency, TF over GST control)"
same,binding signal,[3],"1.04 fold enrichment (6-mer frequency, TF over GST control)"
same,binding signal,[4],"1 fold enrichment (6-mer frequency, TF over GST control)"
same,binding signal,[5],"1.05 fold enrichment (6-mer frequency, TF over GST control)"
same,binding signal,[6],"1.07 fold enrichment (6-mer frequency, TF over GST control)"
same,binding signal,[7],"1.01 fold enrichment (6-mer frequency, TF over GST control)"
same,binding signal,[8],"1.01 fold enrichment (6-mer frequency, TF over GST control)"
same,binding signal,[9],"1.02 fold enrichment (6-mer frequency, TF over GST control)"
ACGAGC,binding signal,[10],"1.01 fold enrichment (6-mer frequency, TF over GST control)"
same,binding signal,[11],"1.01 fold enrichment (6-mer frequency, TF over GST control)"
same,binding signal,[12],"1.02 fold enrichment (6-mer frequency, TF over GST control)"
same,binding signal,[3],"1.03 fold enrichment (6-mer frequency, TF over GST control)"
same,binding signal,[5],"1.06 fold enrichment (6-mer frequency, TF over GST control)"
same,binding signal,[13],"1.04 fold enrichment (6-mer frequency, TF over GST control)"
same,binding signal,[6],"1.01 fold enrichment (6-mer frequency, TF over GST control)"
GCCATC,binding signal,[5],"1.17 fold enrichment (6-mer frequency, TF over GST control)"
same,binding signal,[7],"1.03 fold enrichment (6-mer frequency, TF over GST control)"
